Measured values taken from PubChem BioAssay (NCATS).
Results filed as inconclusive are left out. Where a call stands in place of a potency, no number is given. Calls of active or inactive are those of the source. Calls come from the whole dose curve; as a rule, active = well fitted curve in the direction sought with a large enough effect; inconclusive = small, poorly fitted or top-dose-only effect, or another doubt; inactive = no such curve, though single readings can be large; an effect the other way counts as inactive or inconclusive.

Assays:
[1] = target: Aldehyde dehydrogenase, mitochondrial (Homo sapiens) (UniProt P05091); assay: qHTS for Inhibitors of the Aldehyde Dehydrogenase Family (ALDH2) Primary screen (AID 2061308); note: nearly all actives have a fitted effect of over 55% in size
[2] = target: Retinaldehyde dehydrogenase 3 (Homo sapiens) (UniProt P47895); assay: qHTS for Inhibitors of the Aldehyde Dehydrogenase Family (ALDH1A3) Primary screen (AID 2061315)

Row | SMILES | Potency [1] | Potency [2]
1 | Cc1cc(C2N=C(Nc3nc4ccccc4o3)NC3=C2C(=O)CCC3)n[nH]1 (stereo not given) | inactive | inactive
2 | FC(F)(F)c1cccc(-c2nc(NCc3ccc(-c4ccnc(C(F)(F)F)c4)cc3)c3ccccc3n2)c1 | inactive | inactive
3 | N#Cc1nc(NCCCO)nc(Nc2ccccc2)n1 | inactive | inactive
4 | CC1CCC(C(=O)Nc2ccc([S+](=O)([O-])Nc3nccs3)cc2)CC1 (stereo not given) | inactive | inactive
5 | COc1ccc(Br)cc1S(=O)(=O)N1CCN(S(=O)(=O)c2ccc3c(c2)OCCO3)CC1 | inactive | inactive
6 | COc1cc(OC)cc(-c2ccc3c(-c4ccc(F)cc4)[nH]nc3n2)c1 | inactive | inactive
7 | CCOc1ccc(CCNC(=O)c2cc3sccc3[nH]2)cc1OCC | inactive | inactive
8 | CN(C)[C@@H]1CCN(c2cccc(Nc3nn4c(=O)c5ccccc5nc4s3)c2)C1 | inactive | inactive
9 | Cc1ccc(-c2cc(C(=O)Nc3ccc(S(=O)(=O)Nc4ccc(C#N)cc4)cc3)c3ccccc3n2)cc1C | inactive | inactive
10 | CCCn1c(-c2ccc(F)cc2)nc2c(NCC3CCCN3CC)nc(C)nc21 (stereo not given) | inactive | inactive
11 | CC(=O)Oc1ccc(C2(c3ccc(OC(C)=O)cc3)Oc3ccccc3NC2=O)cc1 | inactive | inactive
12 | Cc1ccc(OCCn2c(CCNC(=O)C3CCN(C(=O)OC(C)(C)C)CC3)nc3ccccc32)cc1 | inactive | inactive
13 | C/C(=C\c1ccsc1)C1Nc2cccc3cccc(c23)N1 | inactive | inactive
14 | c1c[nH]c(CNc2ncnc3ccc(-c4ccoc4)cc23)n1 | inactive | inactive
15 | COC(=O)c1ccc(OC(C)=O)c2ncccc12 | inactive | inactive
16 | O=C1c2ccccc2C(=O)N1c1ccc2ncccc2c1 | inactive | inactive
17 | Brc1cnc2nc(SCc3ccncc3)[nH]c2c1 | inactive | inactive
18 | CC1=CC(=O)C2C(C)(C)CCCC2(C)C12CCC1(COC(=O)C1)O2 (stereo not given) | inactive | inactive
19 | O=C(NCc1nnc(-c2cc3ccccc3[nH]2)o1)c1ccccc1 | inactive | inactive
20 | Cc1ccc(NS(=O)(=O)c2ccc3c(c2)CC(=O)N3C)cc1C | inactive | inactive

Row | SMILES | Potency [1] | Potency [2]
21 | O=C(Nc1nc(-c2ccccc2)cs1)c1ccncc1NS(=O)(=O)c1ccc(F)cc1 | inactive | inactive
22 | COC/C=C/c1cc(F)c(S(=O)(=O)N2CCN(S(=O)(=O)c3ccc4c(c3)OCCO4)CC2)cc1F | inactive | inactive
23 | O=C(OCC#CCSc1nnc(-c2cccc3ccccc23)o1)c1ccc(C(F)(F)F)cc1 | inactive | inactive
24 | Cc1cc(C)nc(Nc2nnc(N3CCN(c4cccc(C(F)(F)F)c4)CC3)s2)c1 | inactive | inactive
25 | CCc1cccc(CC)c1OCc1cc(C2Nc3ccccc3C(=O)N2Cc2ccco2)ccc1OC (stereo not given) | inactive | inactive
26 | O=C(NCc1ccccc1)n1cc(P(=S)(c2ccccc2)c2ccccc2)c2ccccc21 | inactive | inactive
27 | CC(C)CCC[C@@H](C)[C@H]1CC[C@H]2[C@@H]3CC=C4C[C@@H](OC(=O)NCCN(C)C)CC[C@]4(C)[C@H]3CC[C@]12C | inactive | inactive
28 | CCC(C)N(C)C(=O)Cn1nc(-c2ccc(C)cc2)ccc1=O (stereo not given) | inactive | inactive
29 | CCCn1c(C)nc2c(NC3CCCCC3)nc(C)nc21 | inactive | inactive
30 | Cc1ccc(S(=O)(=O)Nc2cnccc2C(=O)Nc2nc(-c3ccc(Cl)cc3)cs2)cc1 | inactive | inactive
31 | CCOc1ccc(C(=O)Oc2ccc(-c3nc4ccccc4[nH]3)cc2)cc1Cl | inactive | inactive
32 | Cc1cccc(CNc2ccnc(-c3ccc(F)cc3F)n2)c1 | inactive | inactive
33 | FC(F)(F)c1cccc(CSc2nc3ncc(Br)cc3[nH]2)c1 | inactive | inactive
34 | Fc1cccc(CNc2ncnc3ccc(-c4cccc(Cl)c4)cc23)c1 | inactive | inactive
35 | CCOC(=O)C1CCN(C(=O)C(C)(C)NC(=O)Nc2ccc3sccc3c2)CC1 | inactive | inactive
36 | O=C(Nc1ccc2c(c1)OCCO2)c1ccc(-c2nc3ccccc3[nH]2)cc1 | inactive | inactive
37 | Cn1cc2ccc(-c3ccc4ncnc(NCc5cccs5)c4c3)cc2n1 | inactive | inactive
38 | Cc1ccnc(NC(=S)N2CCc3ccccc3C2)c1 | inactive | inactive
39 | Cc1ccc(-c2cc(C(=O)Nc3ccc(S(C)(=O)=O)cc3)c3ccccc3n2)cc1C | inactive | inactive
40 | C=CC(C)(C)c1[nH]c2ccccc2c1C[C@@H]1NC(=O)[C@H](C)NC1=O | inactive | inactive
